Data from PubChem BioAssay AID623868 (Vanderbilt High Throughput Screening Facility, 2012).
About 760 (36%) of roughly 2,100 compounds were called active. Not all results are given here. A number with no mark means an inactive call.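 How the source made its calls: active means thallium-flux fluorescence traces judged by eye to show enhanced or reduced glutamate response, manual score 1 or -1, so both directions (some results past the limit were not filed as active); inactive means the rest, including fluorescent or raised-baseline compounds.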

Assay: non-GIRK thallium flux modulation in mGlu8 cells, confirmation, counter-screen for GIRK activator project, cell-based, HEK-293 rmGlu8, no GIRK (AID 623868);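 further: extra codes mark interference with 3 for fluorescent and 4 for baseline rise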
Conditions: thallium flux fluorescence, at 10 µM, actives lie on both sides, codes: 1 enhancer, -1 blocker, 0 none, thallium stimulus containing EC20 glutamate

Row | Compound | manual score
1 | O=C(C1CCN(c2ncnc3c2sc2cccc(F)c23)CC1)N1CCOCC1 | -0.5
2 | COc1ccc(N/C(C)=C2/C(=O)C(=O)N(CCO)C2c2ccc(Br)cc2)cc1 (configuration not stated) | 0
3 | Cc1cccc(OCC(=O)Nc2ccccc2N2CCN(C(=O)C(C)C)CC2)c1C | -1 (active)
4 | CCn1c(N)c(C(=O)NCc2ccco2)sc1=S | 0
5 | Cc1ccccc1Nc1nc2nonc2nc1N1CCOCC1 | 0
6 | S=c1nc(C2CC2)[nH]c2ccccc12 | 1 (active)
7 | CCCc1cc(=O)n2[nH]c(-c3ccc(Br)cc3)cc2n1 | 0
8 | FC(F)Oc1ccccc1NC(=S)Nc1cccc(Cl)c1Cl | 0.5
9 | COCCNC(=O)CCCCCn1c(=S)[nH]c2ccccc2c1=O | 0
10 | CCOC(=O)C1=NNC(C(=O)c2ccc(OC)cc2)C1c1ccccc1 (configuration not stated) | 0
11 | N#CCCn1nc(-c2ccc(Cl)cc2)cc1Nc1ccccc1NC(=O)C(F)(F)F | 0
12 | Cc1cccc(NC(=S)NC(=O)CCc2ccccc2)c1 | 1 (active)
13 | CC(NC(=O)COc1ccccc1)C(=O)NC1=NCCS1 (configuration not stated) | 0
14 | COc1ccccc1C(=O)NNC(=S)NC(=O)c1ccco1 | 1 (active)
15 | Cc1c(Cl)cccc1NC(=S)/C(=C(\[O-])c1ccc(Cl)s1)[n+]1ccccc1 | 0
16 | O=C(NC(=S)N1CCCCC1)c1cccs1 | 1 (active)
17 | CCCn1c(=N)c(C(=O)NCc2ccc3c(c2)OCO3)cc2c(=O)n3cccc(C)c3nc21 | 0
18 | C=CCn1c(SCC(=O)Nc2sc(C)c(C)c2C(=O)OCC)nnc1-c1sc(N)nc1C | -1 (active)
19 | O=C(NNC(=O)c1cc(-c2ccccc2)n(-c2ccccc2)n1)c1cccc([N+](=O)[O-])c1 | 1 (active)
20 | CC12CCC(C(=O)N(CSC(=S)N/N=C\c3ccccc3O)C1=O)C2(C)C (configuration not stated) | 1 (active)
21 | CCSc1nnc(NC(=O)C(Cc2ccccc2)n2cccc2)s1 (configuration not stated) | 0
22 | CC1CCCC(n2c(=S)[nH]c3ccccc3c2=O)C1C (configuration not stated) | 3

Row | Compound | manual score
23 | CCc1ccc2c(c1)C1(NN=C(c3ccc(C)cc3)S1)C(=O)N2 (configuration not stated) | 0
24 | Cn1c(-c2ccc(-c3ccccc3)cc2)c[nH]c1=S | 0
25 | CC1CCCC(NC(=S)NC(=O)c2ccccc2Br)C1C (configuration not stated) | 1 (active)
26 | CCCC1=C(C(=O)OCC)C(c2ccc(F)cc2)n2ncnc2N1 (configuration not stated) | -0.5
27 | Cc1ccccc1C(=O)NNC(=S)NC(=O)COc1ccccc1 | 1 (active)
28 | Cc1cc2cc3c(cc2nc1SCC(=O)N1CCN(C(=O)c2ccco2)CC1)OCO3 | -1 (active)
29 | CCCSc1nc2sc3c(c2c(=O)[nH]1)CCN(Cc1ccccc1)C3 | 3
30 | COc1ccc(OC)c(S(=O)(=O)N(C)CC(=O)N2CCN(c3ccccc3F)CC2)c1 | 0
31 | CCOc1cc(-c2noc(-c3cccnc3)n2)ccc1OC | 0
32 | Cc1ccnc(NC(=S)NC(=O)c2cccs2)c1 | 1 (active)
33 | CCOc1cc(N2CCOCC2)c(OCC)cc1NC(=O)COC(=O)CCc1c[nH]c2ccccc12 | 0
34 | CC(C)(C)CC(C)(C)NCC(O)COc1c(F)cc(Br)cc1F (configuration not stated) | 4
35 | CCOC(=O)C(Cc1ccccc1)NC(=O)Cn1nnc(-c2ccccc2)n1 (configuration not stated) | 0
36 | O=C(Cc1ccccc1)N/N=C/c1cccn1-c1ccc([N+](=O)[O-])cc1 | 0
37 | O=C(Nc1nnc(-c2ccccc2Cl)o1)c1nc2ccccc2s1 | 1 (active)
38 | Cc1onc(-c2c(F)cccc2Cl)c1C(=O)OCn1nnc2ccccc2c1=O | 0
39 | COC(=O)c1ccc(CSc2nc3c(c(=O)n2-c2ccc(F)cc2)SCC3)o1 | -1 (active)
40 | COc1cc(NC(=O)CS(=O)(=O)c2ccc(C)cc2)cc(OC)c1OC | 0
41 | CCCCOc1ccc(C(=O)NNC(=S)NC(=O)CC)cc1 | 1 (active)
42 | O=C(C[n+]1cc(-c2ccccc2)n2c1CCC2)OCc1ccccc1 | 0
43 | Fc1cccc(C2NN=C(c3ccccc3)S2)c1 (configuration not stated) | 1 (active)
44 | O=C(N/N=C/c1ccc2cccc(OCc3ccccc3)c2n1)c1ccc(Br)cc1 | 1 (active)

Row | Compound | manual score
45 | COc1ccc(-n2c(=S)[nH]c3ccccc32)cc1 | 1 (active)
46 | Cc1cccc(C)c1NC(=O)C(NC(=O)c1ccccn1)c1ccc([N+](=O)[O-])cc1 (configuration not stated) | 0
47 | O=C(Cc1ccccc1)NC(=S)Nc1cccc(C(F)(F)F)c1 | 0
48 | O=C(CSc1nc(-c2ccccc2)cc(=O)[nH]1)N1CCc2ccccc21 | 0
49 | CCn1c(=NC(=O)CSC(C)=O)sc2ccccc21 | 1 (active)
50 | O=c1cc(CN2CCOCC2)nc(C2CC2)[nH]1 | 0
51 | Cc1ccc(OCC(=O)N/N=C/c2cccn2C)cc1 | 0
52 | Cc1cccc(NC(=S)NNC(=O)c2csc(C(C)C)c2)c1 | 1 (active)
53 | O=C(NC(=S)Nc1cccc(Cl)c1N1CCCCC1)c1ccco1 | 1 (active)
54 | CC(Oc1ccc(Cl)cc1)C(=O)NNC(=S)NC(=O)c1ccco1 (configuration not stated) | 1 (active)
55 | CCOC(=O)C1=C(C)Nc2nnnn2C1c1ccccc1Cl (configuration not stated) | -1 (active)
56 | Cc1ccccc1C(=O)Nc1ccccc1C(=O)N/N=C\c1ccco1 | 1 (active)
57 | CC(=O)c1cccc(NC(=O)C2CCCN2S(=O)(=O)c2cccc3cccnc23)c1 (configuration not stated) | 0
58 | Cc1ccc(C)c(C(=O)c2c(C)nc3sccn23)c1 | 0
59 | CCN(CC)CCN1C(=O)c2oc3ccccc3c(=O)c2C1c1ccc(F)cc1 (configuration not stated) | 0
60 | O=C(NCCSCc1ccco1)Nc1cccc(Cl)c1 | 0
61 | CCCSc1nc(C)nc2c1c(=O)n(C)c(=O)n2C | 0
62 | CC(=O)c1ccc(N2CCCC2)c(F)c1 | 0
63 | Cn1cc(CCC(=O)NCc2ccc3c(c2)OCO3)c2ccccc21 | 0
64 | Cc1ccc(N2CC(C(=O)Oc3cccc(N4C(=O)CCC4=O)c3)CC2=O)cc1 (configuration not stated) | 0
65 | Cc1ccc(C(=O)NNC(=S)NC(=O)c2ccc(Cl)cc2)cc1 | 1 (active)
66 | CCCOc1cccc(C(=O)NC(=S)Nc2cccc(C(F)(F)F)c2)c1 | 1 (active)

Row | Compound | manual score
67 | O=C1CS/C(=N\C(=O)N2c3ccccc3Sc3ccccc32)N1 | 0
68 | CCOC(=O)C1CCN(C(=O)N(C)C)CC1 | 0
69 | CCCN(CCC)CCCOC(=O)c1ccc(Cl)cc1Cl | 0
70 | Cc1cccc(OCc2nnc(SCC(=O)N3CCc4ccccc43)n2C)c1 | 0
71 | N#CC(c1cccc(Cl)c1)c1ccc2c(C(F)(F)F)cc(C(F)(F)F)nc2n1 (configuration not stated) | 0
72 | CCOC(=O)c1c(NC(=O)C2C3C=CC(C3)C2C(=O)O)sc2c1CCC(CC)C2 (configuration not stated) | 0
73 | N/C(=N\OC(=O)Cc1ccccc1)c1ccc(Br)cc1 | 0
74 | Cc1cc(C)nc(Sc2ncnc3sc4c(c23)CCC4)n1 | 1 (active)
75 | CCn1c(-c2cc3c(C(F)(F)F)nn(C)c3s2)n[nH]c1=S | 0
76 | Cc1ccc(C(=O)NC(=S)Nc2ccccc2C(F)(F)F)cc1 | 1 (active)
77 | COc1cccc(NC(=O)CSc2nnc(-c3ccoc3C)n2-c2ccccc2)c1 | 0
78 | Cc1ccc(/C(O)=C2\C(=O)C(=O)N(c3cc(C)on3)C2c2cccc(Br)c2)cc1 (configuration not stated) | -1 (active)
79 | CCCCCC(=O)NC(=S)NNC(=O)c1ccc([N+](=O)[O-])cc1 | 1 (active)
80 | COc1cc(CNCCc2c[nH]c3ccccc23)ccc1OCc1ccc(F)cc1 | 0
81 | Cc1ccc(NC(=O)C(c2ccccc2)C2CCCC2)cc1 (configuration not stated) | 0
82 | CC(C)CN(C(=O)COC(=O)Cc1n[nH]c(=O)c2ccccc12)C1CCS(=O)(=O)C1 (configuration not stated) | 0
83 | O=C1C2C3C=CC(C3)C2C(=O)N1/N=C/c1cn(Cc2ccccc2)c2ccccc12 (configuration not stated) | 0
84 | CCC/C(=N/NC(=O)c1csc(C)c1C)c1ccc(Cl)s1 | 0
85 | Cc1c(C(=O)NCc2cccnc2)oc2ccc(S(=O)(=O)N3CCC4(CC3)OCCO4)cc12 | 0
86 | Cc1cccc(-n2ncc3c(NCCc4ccc(S(N)(=O)=O)cc4)ncnc32)c1 | 0
87 | CCCCn1c(SC(C)C(N)=O)nc2cc(C(=O)OC)ccc2c1=O (configuration not stated) | 1 (active)
88 | COCc1nnc(NC(=O)C(C)C)s1 | 0

Row | Compound | manual score
89 | CC(C)(C)S(=O)(=O)c1ccc(S(=O)(=O)C(C)(C)C)s1 | 0
90 | O=C(O)CCCCCNc1nc2ncn(Cc3ccccc3)c2c(=O)[nH]1 | 0
91 | COC(=O)c1ccccc1NC(=S)NC(=O)c1ccccc1 | 1 (active)
92 | Cc1ccc(NC(=S)c2nc3ccccc3[nH]2)c(C)c1 | 1 (active)
93 | Cc1cc(C)cc(NC(=O)Cn2cc3c(n2)CCCCC3)c1 | 0
94 | O=C(c1ccc2nccnc2c1)N1CCN(Cc2ccc3c(c2)OCO3)CC1 | 0
95 | CCOC(=O)C1=NN(C(=O)c2ccccc2)C(O)(c2ccc(C)cc2)C1 (configuration not stated) | 1 (active)
96 | CC(C)(C)CC(=O)Nc1ccc(C(N)=O)cc1 | 0
97 | CCN(CC)c1ccc(/C=C2/C(=O)c3ccc(C(=O)O)cc3C2=O)cc1 | 3
98 | Cc1ccc(C)c(OCC(=O)Nc2nc3ccc([N+](=O)[O-])cc3s2)c1C | 0
99 | CCCCn1c(-c2ccc(Cl)cc2)nc2c(=O)n(C)c(=O)[nH]c21 | 0
100 | CC(C)Oc1cccc(C(=O)NC(=S)Nc2ccccc2)c1 | 1 (active)
101 | Cc1ccc(C)c(NC(=S)c2nc3ccccc3s2)c1 | 1 (active)
102 | COc1ccccc1NC(=O)COc1ccc(C(F)(F)F)cc1[N+](=O)[O-] | 0
103 | COC(=O)C(C)Sc1nc2c(c(=O)n(C)c(=O)n2C)n1Cc1cccc(C)c1 (configuration not stated) | 0
104 | Cc1cccc(NC(=O)NC(C)CCc2ccccc2)c1 (configuration not stated) | 0
105 | COc1ccc(NC(=O)Nc2cc(C)ccc2OC)cc1 | 0
106 | COc1ccc(NC(=O)C(=O)NNC(=O)c2cccs2)cc1 | 1 (active)
107 | COc1ccc(C(=O)C2C(c3ccc(-c4ccccc4[N+](=O)[O-])o3)NC(=O)NC2(O)C(F)(F)F)cc1 (configuration not stated) | 0.5
